Reference: PubChem BioAssay (NCI)
The panel holds about 83,000 compounds, 20% with a hit somewhere; the sample as a whole holds those more often.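 Treatment: one concentration, 48 hours, 96-well format. Scoring: percent growth, with anything below 10 considered active.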 A number with no mark means an inactive call. The source made the active and inactive calls.

Columns and labels:
Assay in all cases: NCI-60 one-dose screen, 48 h (100 = growth as untreated, 0 = no growth, -100 = all killed)
Conditions in all cases: 10 µM
NCI-H23 lung = test system: NCI-H23 lung
NCI-H322M lung = test system: NCI-H322M lung
HOP-62 NSCLC = test system: HOP-62 NSCLC
NCI-H460 lung = test system: NCI-H460 lung
HOP-92 NSCLC = test system: HOP-92 NSCLC
A549/ATCC NSCLC = test system: A549/ATCC NSCLC
786-0 renal = test system: 786-0 renal
COLO 205 colon = test system: COLO 205 colon
NCI-H522 lung = test system: NCI-H522 lung

Structure (SMILES)	growth (NCI-H23 lung)	growth (NCI-H322M lung)	growth (HOP-62 NSCLC)	growth (NCI-H460 lung)	growth (HOP-92 NSCLC)	growth (A549/ATCC NSCLC)	growth (786-0 renal)	growth (COLO 205 colon)	growth (NCI-H522 lung)
CC(=O)C1CCCCC1	103%	105%	96%	102%	77.5%	97.2%	98.8%	101%	
COc1cc2nn(-c3ccccc3N)nc2cc1OC	94.3%	97.1%	103%	102%	85.8%	95.1%	95.7%	119%	100%
CCCCCCCCO	97.5%	108%	99.6%	103%	107%	100%	102%	114%	107%
O=c1cc(-c2ccccc2)oc2c1ccc1ccccc12	85.2%	96%	99.5%	97.1%	50.5%	73.6%	99.4%	85.8%	79.3%
Cc1nc2c(ccc3ccccc32)s1	98%	116%	103%	115%	93.7%	98.6%	101%	110%	103%
CCn1c(=O)n(C)c2c(=O)n(C)c(=O)n(C)c21	98.9%	105%	97.2%	112%	102%		109%	101%	96.1%
O=C(O)CCCC(=O)O	95.3%	98.9%	97.7%	101%	72.6%	97.9%	106%	97.1%	99.7%
COc1ccccc1N1CCN(C(=S)Nc2ccccc2)CC1	92.8%	93.2%	89.7%	102%	80.9%	99.7%	96.3%	97.4%	
NCCCN	112%	108%	99.4%	108%	103%	105%	104%	122%	105%
Cc1cc(C(C)(C)C)cc(C)c1Br	104%	121%	99.8%	103%	75.5%	109%		112%	
O=S(=O)(Cc1ccccc1)c1ccccc1	105%	118%	104%	112%	105%	98.6%	101%	112%	104%
CC1NC(=O)NC1CCCCCC(=O)O (centres undefined)	100%	132%	104%	111%	72.9%	94.9%		110%	
OCC(O)C(O)C(O)C(O)/C=N/O (centres undefined)	101%	103%	83.5%	99.8%	74.8%	60.9%	96.8%	112%	94.9%
Cn1cnc2nc(Cl)nc(Cl)c21	40.6%	34.1%	8.69% (active)	-9.25% (active)	31.3%	17.2%	4.6% (active)	-29.3% (active)	
COC(=O)c1ccc(C(C)C)cc1	100%	95.8%	87.8%	114%	82.7%	90.5%	100%	98%	79.3%
CC(=Nc1ccccc1)C1=C(O)C(Cc2cccc(F)c2)NC1=O (centres undefined)	17.1%	31.8%	28.9%	6.19% (active)	41.2%	14.3%	15.3%	-55.5% (active)	-34.5% (active)
O=C(Cc1nc2ccc([N+](=O)[O-])cc2nc1CC(=O)c1ccccc1)c1ccccc1	43.9%	61%	79.8%	52.9%	71.5%	58.8%	42%	91.3%	31.5%

Structure (SMILES)	growth (NCI-H23 lung)	growth (NCI-H322M lung)	growth (HOP-62 NSCLC)	growth (NCI-H460 lung)	growth (HOP-92 NSCLC)	growth (A549/ATCC NSCLC)	growth (786-0 renal)	growth (COLO 205 colon)	growth (NCI-H522 lung)
O=P(O)(O)OCC(O)CO (centres undefined)	107%	107%	104%	109%	96.1%	97.3%	101%	110%	109%
C/C(=N/NC(N)=O)c1ccco1	97.1%	107%	85.7%	107%	89.8%	83.7%	99.9%	105%	90.5%
CCOc1ccc(/C=C/C(=O)c2ccccc2)cc1	106%	132%	102%	103%	82.6%	97.5%	89.8%	116%	76.9%
CCNc1nc2c(cnn2C)c(=O)[nH]1	99.7%	95.5%	101%	108%	99.8%	109%	101%	96.5%	98.4%
CCCC(C)OCC(=O)O (centres undefined)	109%	96.8%	111%	103%	76.6%	93.9%	107%	108%	101%
COc1ccc(-c2cc3c(nn2)-c2ccccc2C3=O)cc1	68.5%	65.6%	-14.4% (active)	15.1%	98.3%		25.8%	42.3%	26.4%
c1ccc(Cc2ccccc2)cc1	107%	96.2%	101%	109%	59.2%	39.8%	92.7%	125%	
CCOC(=O)c1ccc(NC(=S)P(=O)(c2ccccc2)c2ccccc2)cc1	102%	94.7%	105%	71.3%	78.1%	103%	101%	115%	113%
CCOc1ccccc1/C=N/Nc1nc2ccccc2o1	91.8%	113%	97.2%	102%	87.9%	98.6%	116%	121%	110%
S=C1CCCCCN1	105%	99.5%	92.9%	106%	103%	101%	107%	111%	105%
O=[N+]([O-])c1ccc(N=Nc2ccc(O)c3ccccc23)cc1	6.51% (active)	79.3%	75.2%	30.9%	10.8%	71.1%		88.5%	-14.2% (active)
COC(=O)c1cc(-c2ccc(Cl)c(Cl)c2)[nH]c(=O)c1C#N	107%	95.4%	95.5%	109%	91.4%	101%	91.7%	114%	97.6%
O=[N+]([O-])c1ccc(S(=O)(=O)NN=C2CCCCC2)cc1	104%	108%	99.5%	121%	96.7%	93.9%	103%	102%	
CC1C(=O)c2ccccc2CC1C(=O)O (centres undefined)	96.8%	99.5%	105%	122%		93.8%	110%	105%	
CCN(CC)CCNc1ccc(CO)c2sc3ccccc3c(=O)c12	44.9%	50.9%	43.3%	14.5%		24.2%	49.6%	11.9%	-17.8% (active)
O=[N+]([O-])c1ccc(-c2noc(-c3cccs3)n2)cc1	82.1%	81.4%	87.6%	82.7%		81.3%	76.1%	111%	81.7%
N#CCCN(CCCN1CCOCC1)CN1C(=O)c2ccccc2C1=O	102%	90.8%	105%	111%		105%	111%	109%	92%
